Tg IFNy HTS: T. gondii growth inhibition with IFN-gamma, primary screen, cell-based. activity change, negative = inhibition, % (no concentration beside the values). Toxoplasma gondii growth in IFN-gamma-treated host cells; active compounds read low. AID 1259416, 2018. hit rate 3.8% among 69,000; in the data active means activity change below about -70%, passing the limit was not always enough;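 further: host cells are HeLa cells infected with Toxoplasma gondii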
Large screens that a line does not name were inactive. The full list was thinned out, with hits kept by preference.

CSc1sc(C(=O)Nc2cc(C(F)(F)F)cc(C(F)(F)F)c2)c2c1C=CCC2	none
COc1ccc(S(=O)(=O)N2CCC(c3ccc4c(C)nn(C)c4n3)CC2)cc1	Tg IFNy HTS -90.9
Cc1cccc(-c2ccc([C@@H]3[C@@H](CO)N4C(=O)CN(C(=O)c5ccc6c(c5)OCO6)C[C@H]34)cc2)c1	none
CN(C)CCN1C(=O)c2cccc3cc(NC(N)=O)cc(c23)C1=O	none
CCOc1ccccc1CN(CC)C(=O)c1csc(C(C)=O)c1	none
CC(C)(C)c1ccc(S(=O)(=O)N2CCc3nc(-c4ccccc4)sc3C2)cc1	none
CCOCc1ccc(C(=O)NC2CCCN(c3ncc4c(n3)CCOC4)C2)cc1 (centres undefined)	none
CCOc1cccc(C2c3[nH]c4ccccc4c3CCN2C(=O)c2cc3ccccc3[nH]2)c1 (centres undefined)	none
O=C(NCCCOc1ccccc1)c1c(O)cccc1O	none
COc1ccc(S(=O)(=O)N(C)C[C@H]2Oc3c(NC(=O)c4nc5ccccc5s4)cccc3C(=O)N([C@H](C)CO)C[C@@H]2C)cc1	none
Cc1[nH]nc2oc(=O)c(CC(=O)O)c(C)c12	none
COc1cc(-c2coc3cc(OC)c(OC)c(OC)c3c2=O)cc(OC)c1OC	none
O=C(NCC1CC1)c1ccn(-c2ccc3ccc(-c4cccc(F)c4)cn23)n1	none
COc1ccc(NC(=O)Cn2ncc3c(N4CCN(c5ccccc5)CC4)ncnc32)cc1Cl	none
Cc1ccc(F)cc1-n1c(-c2ccn[nH]2)n[nH]c1=O	none
Cc1ccc(S(=O)(=O)N(C)C[C@@H]2Oc3cc(C#CC4CCCC4)ccc3S(=O)(=O)N([C@@H](C)CO)C[C@H]2C)cc1	Tg IFNy HTS -109
CS(=O)(=O)N1CCc2ccc(NC(=O)C3CC(c4ccccc4F)=NO3)cc21 (centres undefined)	none
Cn1c(-c2ccccc2)cnc1NC(=O)c1nonc1N	Tg IFNy HTS -104
CCN1c2cc(C)ccc2-n2cccc2C12CCN(C(=O)Nc1ccc(C)cc1)CC2	Tg IFNy HTS -75
CCCCC(=O)Nc1ccc(-c2nc(-c3cc(C)ccc3C)co2)cc1	none
Fc1ccc(C(c2ccccc2)(c2ccccc2F)n2ccnc2)cc1 (centres undefined)	Tg IFNy HTS -71
Cc1nc(-c2ccc(F)cc2)sc1CCNC(=O)C12CC3CC(CC(C3)C1)C2	Tg IFNy HTS -91
CC(C)c1nccn1CCCNC(=O)c1ccc(-c2ccc3cc[nH]c3c2)nc1	none
COCCO[C@H]1CCN(C(=O)c2ccno2)[C@H]1Cc1cnn(C)c1	none
C[C@@H]1CCCCO[C@H](CN(C)S(=O)(=O)c2ccc(Cl)cc2)[C@@H](C)CN([C@@H](C)CO)C(=O)c2cc(NC(=O)Nc3ccc(C(F)(F)F)cc3)ccc2O1	none
O=C(Cc1ccc(F)cc1)N1CCn2cc(Cn3cncn3)nc2C1	none
CC(=O)N(C)Cc1nc2ccccc2n1CCCCOc1ccccc1Cl	none
CCCCN(Cc1ccc(C(=O)NO)cc1)C(=O)Nc1ccccc1	Tg IFNy HTS -85
C[C@@H]1CCCCO[C@H](CN(C)Cc2ccncc2)[C@@H](C)CN([C@H](C)CO)C(=O)c2cc(NS(=O)(=O)c3ccc(Cl)cc3)ccc2O1	none
O=C(Nc1cccc(Cl)c1)Nc1ncc(CCNc2ncnc3ccsc23)s1	Tg IFNy HTS -73
Cn1cc(C[C@H]2[C@H](O)CCN2C(=O)c2cnccn2)cn1	none
CCN1CCN(C)C(=O)C12CCN(S(=O)(=O)c1ccc(C(C)C)cc1)CC2	none
Cc1ccc(NC(=O)c2nnn(Cc3nc(-c4cccc(Cl)c4)oc3C)c2C)c(Br)c1	none
Clc1ccccc1Cn1nnc2c(Sc3nc4ccccc4s3)ncnc21	none
CCOc1ccccc1C(=O)Nc1ccc(-c2nc(Cn3nc(C)c(C)c3C)c(C)o2)cc1	none
CNc1cc(-c2ccccc2OCCn2ccnc2)c2cc[nH]c2n1	none
c1cc(CN2CCOCC2)cc(-c2ccc3ccccc3n2)c1	none
Cc1cc(C(F)(F)F)cc(Oc2ccc(-c3ccnc(N)n3)cc2)n1	none
O=C(CNS(=O)(=O)c1cccs1)N1C[C@@H]2C3CCC(CC3)[C@@H]2C1	none
Cc1ccc(-c2nc(CSc3nc4c(=O)[nH]cnc4n3-c3ccc(C)cc3)c(C)o2)cc1	Tg IFNy HTS -95
Cc1ccccc1C(=O)Nc1ccc(-c2nc(Cn3nc(C)c(C)c3C)c(C)o2)cc1	Tg IFNy HTS -97.0
CN1CCN(c2ccc(NS(=O)(=O)c3ccc(Br)cc3)cc2)CC1	none
CCN1CCn2c(-c3ccccc3)cnc2C12CCN(S(=O)(=O)c1ccccc1)CC2	none
CCOC1CC2(CCN(c3cnccn3)CC2)c2ccccc21 (centres undefined)	none
O=C(Nc1cccc(F)c1)c1c(O)c2cccnc2n(-c2cccc(F)c2)c1=O	none
COc1ccc(S(=O)(=O)Nc2ccc3c(c2)C(=O)N([C@H](C)CO)C[C@H](C)[C@H](CN(C)S(=O)(=O)c2ccc(Cl)cc2)OCCCC[C@@H](C)O3)cc1	none
CCOC(=O)C1(Cc2cc(-c3ccccc3C)no2)CCN(Cc2ccccn2)CC1	Tg IFNy HTS -77
CCOC(=O)N1CCC(NC(=O)c2oc3ccc4c(c3c2C)C(O)CC2(CCCCC2)O4)CC1 (centres undefined)	Tg IFNy HTS -95.3
CO[C@@H]1CO[C@@]2(CCCN(C(=O)C3CC=CC3)C2)C1	none
O=C(Nc1ccncc1)c1c(O)c2ccccc2n(-c2ccccc2)c1=O	none
O=c1[nH]cnc2c1ncn2[C@H]1CC[C@@H](CO)O1	none
Cc1cnc(N(C)Cc2cc(C3CC3)n[nH]2)nc1N(C)C	none
Cn1cccc1C(=O)N1CCC2(CCCN(Cc3ccccn3)C2)C1 (centres undefined)	none
